# According to article PMC10943123:
# Tests used:
# [1] = molecular target: Nuclear cap-binding protein subunit 1 (UniProt Q09161); experiment: cross-linking mass spectrometry
# [2] = molecular target: Cell division cycle 5-like protein (UniProt Q99459); experiment: cross-link between two proteins; cross-linking mass spectrometry
# [3] = molecular target: Pre-mRNA-processing-splicing factor 8 (UniProt Q6P2Q9); experiment: as above
# [4] = molecular target: Small nuclear ribonucleoprotein-associated proteins B and B' (UniProt P14678); experiment: as above
# [5] = molecular target: Splicing factor 3A subunit 2 (UniProt Q15428); experiment: as above
# Sequence of Splicing factor 3A subunit 2 (Q15428 whole entry): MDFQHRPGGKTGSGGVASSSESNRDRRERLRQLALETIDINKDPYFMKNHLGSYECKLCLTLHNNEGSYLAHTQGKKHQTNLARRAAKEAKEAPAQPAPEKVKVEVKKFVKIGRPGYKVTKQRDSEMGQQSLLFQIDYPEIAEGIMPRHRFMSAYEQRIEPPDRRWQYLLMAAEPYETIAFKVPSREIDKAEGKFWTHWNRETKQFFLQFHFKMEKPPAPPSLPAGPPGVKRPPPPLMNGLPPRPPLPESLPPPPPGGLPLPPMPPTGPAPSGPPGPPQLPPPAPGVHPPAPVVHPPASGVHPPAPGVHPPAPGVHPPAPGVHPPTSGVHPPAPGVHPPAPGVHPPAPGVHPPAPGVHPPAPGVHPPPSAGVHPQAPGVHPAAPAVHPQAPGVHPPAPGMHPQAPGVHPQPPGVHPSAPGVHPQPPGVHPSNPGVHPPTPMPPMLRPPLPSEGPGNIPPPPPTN
# [6] = molecular target: U6 snRNA-associated Sm-like protein LSm4 (UniProt Q9Y4Z0); experiment: as above
# Sequence of U6 snRNA-associated Sm-like protein LSm4 (Q9Y4Z0 whole entry): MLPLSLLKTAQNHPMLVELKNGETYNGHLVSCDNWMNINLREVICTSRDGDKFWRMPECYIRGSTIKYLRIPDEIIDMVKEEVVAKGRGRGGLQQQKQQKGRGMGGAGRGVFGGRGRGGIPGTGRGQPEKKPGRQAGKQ
# [7] = molecular target: U6 snRNA-associated Sm-like protein LSm6 (UniProt P62312); experiment: as above
# Sequence of U6 snRNA-associated Sm-like protein LSm6 (P62312 whole entry): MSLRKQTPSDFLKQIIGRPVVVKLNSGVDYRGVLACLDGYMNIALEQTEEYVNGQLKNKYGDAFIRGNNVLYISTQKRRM
# [8] = molecular target: WD repeat-containing protein 70 (UniProt Q9NW82); experiment: as above
# Sequence of WD repeat-containing protein 70 (Q9NW82 whole entry, the tested form may be a part): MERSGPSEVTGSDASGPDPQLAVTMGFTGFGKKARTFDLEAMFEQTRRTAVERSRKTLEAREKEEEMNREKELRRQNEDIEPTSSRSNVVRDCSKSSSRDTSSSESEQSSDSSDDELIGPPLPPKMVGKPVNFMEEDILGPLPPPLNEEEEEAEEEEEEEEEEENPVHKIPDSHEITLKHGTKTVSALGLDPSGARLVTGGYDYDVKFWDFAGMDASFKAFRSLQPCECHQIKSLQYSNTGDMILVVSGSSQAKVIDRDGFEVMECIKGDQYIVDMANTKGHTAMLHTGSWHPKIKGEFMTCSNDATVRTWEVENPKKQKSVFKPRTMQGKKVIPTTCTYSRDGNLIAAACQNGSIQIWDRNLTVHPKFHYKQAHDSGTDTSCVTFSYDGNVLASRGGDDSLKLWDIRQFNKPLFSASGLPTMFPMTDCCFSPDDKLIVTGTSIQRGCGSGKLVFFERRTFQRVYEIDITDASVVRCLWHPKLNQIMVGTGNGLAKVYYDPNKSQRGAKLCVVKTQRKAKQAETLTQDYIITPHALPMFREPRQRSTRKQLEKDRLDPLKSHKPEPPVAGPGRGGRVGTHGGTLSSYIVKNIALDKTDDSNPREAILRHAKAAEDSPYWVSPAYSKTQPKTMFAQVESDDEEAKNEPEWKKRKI
# [9] = molecular target: WW domain-binding protein 4 (UniProt O75554); experiment: as above
# Sequence of WW domain-binding protein 4 (O75554 whole entry, the tested form may be a part): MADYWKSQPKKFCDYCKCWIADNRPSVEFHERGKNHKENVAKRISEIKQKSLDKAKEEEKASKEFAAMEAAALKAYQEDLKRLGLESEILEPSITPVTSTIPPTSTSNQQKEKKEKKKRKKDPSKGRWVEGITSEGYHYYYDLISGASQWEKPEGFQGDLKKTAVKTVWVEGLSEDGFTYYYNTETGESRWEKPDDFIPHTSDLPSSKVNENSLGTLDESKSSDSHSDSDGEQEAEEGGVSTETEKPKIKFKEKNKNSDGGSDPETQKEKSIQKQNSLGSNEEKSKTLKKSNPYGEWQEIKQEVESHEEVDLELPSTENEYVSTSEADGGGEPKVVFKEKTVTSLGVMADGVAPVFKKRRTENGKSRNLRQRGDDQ
# [10] = molecular target: Zinc finger CCCH domain-containing protein 18 (UniProt Q86VM9); experiment: as above
# Sequence of Zinc finger CCCH domain-containing protein 18 (Q86VM9 whole entry, the tested form may be a part): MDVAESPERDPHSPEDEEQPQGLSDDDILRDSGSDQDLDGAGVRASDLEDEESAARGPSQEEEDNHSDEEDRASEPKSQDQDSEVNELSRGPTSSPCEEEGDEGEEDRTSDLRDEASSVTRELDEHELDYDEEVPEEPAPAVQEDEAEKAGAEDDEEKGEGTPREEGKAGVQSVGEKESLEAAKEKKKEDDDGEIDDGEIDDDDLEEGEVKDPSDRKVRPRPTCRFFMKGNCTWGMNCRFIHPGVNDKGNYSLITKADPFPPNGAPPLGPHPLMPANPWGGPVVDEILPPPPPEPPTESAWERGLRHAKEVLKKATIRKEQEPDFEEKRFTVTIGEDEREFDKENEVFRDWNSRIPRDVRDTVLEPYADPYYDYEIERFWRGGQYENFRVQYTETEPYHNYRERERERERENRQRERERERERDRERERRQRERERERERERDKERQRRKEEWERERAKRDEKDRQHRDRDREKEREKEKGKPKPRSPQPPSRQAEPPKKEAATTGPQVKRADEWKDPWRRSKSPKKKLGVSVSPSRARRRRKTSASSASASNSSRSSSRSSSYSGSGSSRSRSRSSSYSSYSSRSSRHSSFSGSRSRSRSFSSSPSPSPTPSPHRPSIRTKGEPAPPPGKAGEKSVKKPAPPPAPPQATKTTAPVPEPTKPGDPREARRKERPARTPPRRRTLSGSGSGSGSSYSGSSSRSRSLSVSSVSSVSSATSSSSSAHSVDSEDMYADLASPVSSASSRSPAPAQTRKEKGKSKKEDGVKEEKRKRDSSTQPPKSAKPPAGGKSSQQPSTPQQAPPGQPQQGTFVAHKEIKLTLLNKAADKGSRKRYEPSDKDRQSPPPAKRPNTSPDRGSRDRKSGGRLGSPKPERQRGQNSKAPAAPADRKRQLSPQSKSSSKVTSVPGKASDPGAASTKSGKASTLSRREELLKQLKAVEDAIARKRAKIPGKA
# [11] = molecular target: Cell division cycle 5-like protein (UniProt Q99459); experiment: cross-link between two proteins; cross-linking mass spectrometry; other
# Sequence of Cell division cycle 5-like protein (Q99459 whole entry): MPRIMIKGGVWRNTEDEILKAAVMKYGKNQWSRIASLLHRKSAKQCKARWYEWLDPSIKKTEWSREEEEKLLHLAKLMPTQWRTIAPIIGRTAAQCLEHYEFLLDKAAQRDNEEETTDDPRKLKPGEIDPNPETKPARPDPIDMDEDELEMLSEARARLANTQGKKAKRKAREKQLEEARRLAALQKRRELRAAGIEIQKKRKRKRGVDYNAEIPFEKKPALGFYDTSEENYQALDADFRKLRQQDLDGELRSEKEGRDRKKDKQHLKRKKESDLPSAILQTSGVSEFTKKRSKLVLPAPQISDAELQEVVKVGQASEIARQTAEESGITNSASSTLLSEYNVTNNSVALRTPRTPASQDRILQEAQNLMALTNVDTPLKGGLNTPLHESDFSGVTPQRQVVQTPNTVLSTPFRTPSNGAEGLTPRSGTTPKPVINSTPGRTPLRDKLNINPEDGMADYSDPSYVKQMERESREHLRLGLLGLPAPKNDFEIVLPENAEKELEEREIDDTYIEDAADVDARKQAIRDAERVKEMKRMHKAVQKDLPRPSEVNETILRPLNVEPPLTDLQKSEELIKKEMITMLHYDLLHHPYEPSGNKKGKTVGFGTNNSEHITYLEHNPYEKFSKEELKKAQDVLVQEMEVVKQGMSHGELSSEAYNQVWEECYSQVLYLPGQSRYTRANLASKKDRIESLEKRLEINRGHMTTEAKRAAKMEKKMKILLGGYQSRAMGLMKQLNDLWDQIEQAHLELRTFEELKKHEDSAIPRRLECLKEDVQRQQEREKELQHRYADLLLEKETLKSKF
# Sequence of Nuclear cap-binding protein subunit 1 (Q09161 whole entry): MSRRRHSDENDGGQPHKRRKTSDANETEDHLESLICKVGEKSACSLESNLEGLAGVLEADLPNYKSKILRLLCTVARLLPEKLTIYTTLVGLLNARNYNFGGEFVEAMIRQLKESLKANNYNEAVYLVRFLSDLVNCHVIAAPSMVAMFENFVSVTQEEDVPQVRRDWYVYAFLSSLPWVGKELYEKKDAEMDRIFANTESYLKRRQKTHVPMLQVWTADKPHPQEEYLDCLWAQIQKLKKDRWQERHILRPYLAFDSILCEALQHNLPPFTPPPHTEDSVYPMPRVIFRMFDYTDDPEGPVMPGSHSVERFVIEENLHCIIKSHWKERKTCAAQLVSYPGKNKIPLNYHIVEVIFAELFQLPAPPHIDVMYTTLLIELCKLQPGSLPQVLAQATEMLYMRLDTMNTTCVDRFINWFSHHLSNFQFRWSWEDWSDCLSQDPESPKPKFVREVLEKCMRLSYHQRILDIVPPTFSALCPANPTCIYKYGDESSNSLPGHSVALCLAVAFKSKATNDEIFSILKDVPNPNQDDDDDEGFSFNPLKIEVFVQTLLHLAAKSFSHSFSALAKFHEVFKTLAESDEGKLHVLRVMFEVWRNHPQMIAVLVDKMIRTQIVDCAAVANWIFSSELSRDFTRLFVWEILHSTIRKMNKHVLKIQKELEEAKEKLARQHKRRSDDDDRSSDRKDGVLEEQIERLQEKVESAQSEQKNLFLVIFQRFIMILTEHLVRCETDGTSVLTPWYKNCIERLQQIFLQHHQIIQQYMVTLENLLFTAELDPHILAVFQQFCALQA
# Sequence of Peptidyl-prolyl cis-trans isomerase H, O43447 (O43447 whole entry): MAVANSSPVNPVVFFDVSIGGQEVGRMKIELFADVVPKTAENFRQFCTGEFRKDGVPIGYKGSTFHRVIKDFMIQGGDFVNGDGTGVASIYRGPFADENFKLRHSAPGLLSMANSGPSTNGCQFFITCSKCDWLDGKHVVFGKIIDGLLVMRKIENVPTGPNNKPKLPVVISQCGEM
substance,measurement,setting,value
"Nuclear cap-binding protein subunit 2, P52298",listed as a hit,[1],yes
"U5 small nuclear ribonucleoprotein 40 kDa protein, Q96DI7",listed as a hit,[2],yes
"Thioredoxin-like protein 4A, P83876",listed as a hit,[3],yes
"U2 small nuclear ribonucleoprotein B'', P08579",listed as a hit,[4],yes
"Splicing factor 3B subunit 4, Q15427",listed as a hit,[5],yes
"U6 snRNA-associated Sm-like protein LSm7, Q9UK45",listed as a hit,[6],yes
"U4/U6 small nuclear ribonucleoprotein Prp3, O43395",listed as a hit,[7],yes
"Pre-mRNA-processing factor 17, O60508",listed as a hit,[8],yes
"Peptidyl-prolyl cis-trans isomerase H, O43447",listed as a hit,[9],yes
"Nuclear cap-binding protein subunit 1, Q09161",listed as a hit,[10],yes
"U5 small nuclear ribonucleoprotein 200 kDa helicase, O75643",listed as a hit,[11],yes
